# Screening results (PubChem)
# Pol eta inh – blocks human DNA polymerase eta activity; 390,000 tested, 1.2% active; recombinant Pol eta, fluorescent DNA replication assay; Potency, µM (series often up to 114 µM), inactives show at the top dose activity change, negative = inhibition, hits mostly inhibitors; AID 588591; further: on the % scale 0 is the no-effect control and ±100 the full control effect
#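 Pol eta at 10 nM preincubated with compounds 15 min at room temperature; reaction started with fluorescent substrate (50 nM final) and read kinetically at 0 and 10 min.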
# Pol beta inh – DNA polymerase beta (human) inhibition; AID 485314; Pol beta primer extension/strand displacement, fluorescence kinetic; P06746; Potency, µM (top dose mostly 114 µM), without a hit: at the highest dose activity change, negative = inhibition, most hits filed as inhibitors; 340,000 tested, 1.3% active; further: on the % scale 0 is the no-effect control and ±100 the full control effect
#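 Pol beta (10 nM) and compounds were preincubated 15 min at room temperature, then 50 nM substrate (final) started primer extension/strand displacement. Reads were taken at 0 and 10 min; concentration-response data were fitted to a four-parameter Hill equation.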
# TDP1 inh – inhibitors of human tyrosyl-DNA phosphodiesterase TDP1; Q9NUW8; recombinant TDP1, AlphaScreen DNA substrate cleavage; Potency, µM (doses to about 130 µM), inactives show at the highest dose activity change, negative = inhibition, actives largely listed as inhibitors; 350,000 tested, 0.28% active; further: on the % scale 0 is the no-effect control and ±100 the full control effect; nearly all actives have a fitted effect of over 40% in size
#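 Signal: AlphaScreen proximity between streptavidin donor and anti-FITC acceptor beads on intact substrate. Reaction: Tdp1 1 nM, substrate 15 nM final, 5 min RT after 15 min compound preincubation.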
# POLI inh – DNA polymerase iota (human) inhibition; Q9UNA4; Pol iota fluorescent replication assay, 10 min; Potency, µM (titrated, usually from 115 µM), for inactives: at the highest dose activity, negative = inhibition, hits mostly inhibitors; 390,000 tested, 1% active; AID 588590
# Target sequence (Q9UNA4 whole entry, looked up): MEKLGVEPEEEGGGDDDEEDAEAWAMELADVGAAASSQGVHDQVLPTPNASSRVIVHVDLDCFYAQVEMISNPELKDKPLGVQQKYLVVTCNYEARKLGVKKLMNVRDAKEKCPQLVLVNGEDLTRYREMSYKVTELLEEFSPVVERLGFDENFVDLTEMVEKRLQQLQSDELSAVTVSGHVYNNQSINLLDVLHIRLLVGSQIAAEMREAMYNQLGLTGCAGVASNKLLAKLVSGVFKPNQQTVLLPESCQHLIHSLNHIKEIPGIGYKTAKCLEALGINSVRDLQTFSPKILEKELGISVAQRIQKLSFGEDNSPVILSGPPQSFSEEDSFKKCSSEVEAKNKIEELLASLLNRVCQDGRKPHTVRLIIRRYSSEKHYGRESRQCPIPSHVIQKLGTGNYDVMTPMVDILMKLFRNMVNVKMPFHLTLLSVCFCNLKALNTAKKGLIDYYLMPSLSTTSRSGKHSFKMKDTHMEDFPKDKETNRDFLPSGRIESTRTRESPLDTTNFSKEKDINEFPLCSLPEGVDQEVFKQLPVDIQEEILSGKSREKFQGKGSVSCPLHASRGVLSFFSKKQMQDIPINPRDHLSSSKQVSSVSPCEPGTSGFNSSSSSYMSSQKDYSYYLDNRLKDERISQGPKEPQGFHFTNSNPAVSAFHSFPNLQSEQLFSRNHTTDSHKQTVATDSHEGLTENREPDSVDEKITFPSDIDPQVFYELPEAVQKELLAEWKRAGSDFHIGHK
#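 Pol iota at 10 nM preincubated 15 min with compounds at room temperature; reaction started with fluorescent substrate, 50 nM final. Fluorescence read kinetically at 0 and 10 min; buffer-only wells as negative control.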
# POLK inh – inhibitors of human DNA polymerase kappa | AID 588579 | purified Pol kappa, fluorescent DNA synthesis assay, 10 min | Potency, µM (titrated, usually from 107 µM), for inactives: at the top dose activity, negative = inhibition, actives largely listed as inhibitors | 400,000 tested, 0.53% active | Q9UBT6; further: on the % scale 0 is the no-effect control and ±100 the full control effect
#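 Activity was followed as the change in fluorescence between reads at 0 and 10 min after starting the reaction with 50 nM substrate. Beforehand, 10 nM polymerase had been preincubated with compound for 15 min at room temperature.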
# FEN1 inhibitor – human FEN1 inhibition; AID 588795; Recombinant FEN1 flap cleavage, fluorescence, 15 min; 390,000 tested, 0.35% active; P39748; Potency, µM (doses to about 114 µM), for inactives: top-dose activity change, negative = inhibition, usual class: inhibitors; further: on the % scale 0 is the no-effect control and ±100 the full control effect; nearly all actives have a fitted effect of over 65% in size
#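 Recombinant FEN1 (10 nM) was preincubated with pin-transferred compounds for 15 min at room temperature, then flap DNA substrate (50 nM final) was added. Plates were read at 0 and 15 min, and normalized concentration–response data were fitted to a four-parameter Hill equation.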
# * marks the source's active call; other numbers are inactive results; ? = inconclusive; . = not tested or not shown; [ ] = dose if it differs, or a comment. Most compounds without a hit are left out; they make up all but 2.4% or so of the library. The call rests on the fitted dose curve; in most records, active means well fitted curve in the direction sought with a large enough effect; inconclusive means small, poorly fitted or top-dose-only effect, or another doubt; inactive means no such curve, though single readings can be large; an effect the other way counts as inactive or inconclusive. Potency means the concentration at half of the fitted maximal effect.
SMILES,Pol eta inh,Pol beta inh,TDP1 inh,POLI inh,POLK inh,FEN1 inhibitor
CCN(CC)CCN1c2ccccc2Sc2ccc3ccccc3c21,-18%,1%,0%,40%,-11%,-22%
COc1cccc(-c2nnc(NC(=O)c3ccco3)s2)c1,-3%,-3%,1%,-14%,-13%,-12%
CN(C)c1ccc(C(CNS(=O)(=O)c2ccc(F)cc2F)N2CCOCC2)cc1 (stereo unspecified),0%,-13%,6%,-2%,-10%[60.1 µM],7%
O=C1C2=C(C(=O)c3ccccc31)C1O[C@](c3ccsc3)(Cc3c1ccc1ccccc31)O2,.,3.2µM*,.,.,.,.
Cc1ccc(NS(=O)(=O)c2ccc(N3CCCC3=O)cc2)cc1C,.,.,0%,.,.,.
COc1ccc(NC(=O)c2cc3c(COC(C)=O)cnc(C)c3oc2=Nc2cccc(C(=O)O)c2)c(OC)c1,3.2µM*,-26%,.,-23%,-6%,?
N#Cc1ccccc1S(=O)(=O)N1CCN(C(=O)C2COc3ccccc3O2)CC1 (stereo unspecified),?,.,40µM*,79µM*,-37%,-5%
CCc1cc(=O)oc2cc(OCc3ccc(C(=O)O)o3)ccc12,?,-16%,.,?,-7%,-2%
CCCCCCCCCCCCCCCCn1cc[n+](Cc2ccccc2)c1C,.,.,2%,.,-15%[60.1 µM],.
C=CCn1c(SCc2nc3sc(C(=O)O)c(C)c3c(=O)[nH]2)nnc1-c1ccccc1,32µM*,0%,.,?,-37%,-12%
CC(NC(=O)/C(C#N)=C/c1ccc([N+](=O)[O-])o1)c1ccccc1 (stereo unspecified),50µM*,40µM*,8%,20µM*,-38%,?
Nc1nonc1-c1nc2ccccc2n1CC(=O)N/N=C/c1ccc(-c2ccccc2C(=O)O)o1,32µM*,16µM*,.,?,?,1%
Cc1cccc(NC(=O)CCCCCn2c(=O)[nH]c3ccsc3c2=O)c1,-3%,-1%,2%,-15%,-23%,-3%
CCOC(=O)CNS(=O)(=O)c1cc(-c2nnc(Nc3cccc(O)c3)c3ccccc23)ccc1C,-7%,3%,-7%[12.3 µM],89µM*,?,?
O=C(c1ccc(Br)cc1)C(CN1CCOCC1)c1ccccc1 (stereo unspecified),-7%,1%,.,20µM*,-7%,-2%
CCOC(=O)C1=C(C)NC(=S)NC1c1ccco1 (stereo unspecified),?,0%,0%,22µM*,?,-6%
O=c1c2ccccc2oc2cc(OCc3cccc(F)c3)cc(O)c12,-1%,22µM*,.,?,?,-2%
COc1ccc(S(=O)(=O)NCC(c2ccco2)S(=O)(=O)c2cccs2)cc1F (stereo unspecified),-20%,-2%,3%,-11%,-4%[60.1 µM],-10%
CCN(CC)c1ccc2c(-c3ccc(S(=O)(=O)O)cc3S(=O)(=O)[O-])c3ccc(=[N+](CC)CC)cc-3oc2c1,.,5µM*,.,.,?,?
Cc1cc(C)nc(SCSc2nc(C)cc(C)n2)n1,-8%,1%,-12%,1%,-11%,4%
Cc1cccc(-c2nc(SCC(=O)NCC3CCCO3)c3c(=O)n(C)c(=O)n(C)c3n2)c1 (stereo unspecified),-14%,2%,3%,21%,-5%[60.1 µM],1%
COc1ccc(C2=Nn3c(nnc3-c3ccccc3Cl)SC2)cc1OCC1CC1,-23%,.,3%,30%,40µM*,4%
C/C(=N\Nc1nc(-c2cc(C)ccc2C)cs1)c1cc2ccccc2oc1=O,-4%,50µM*,11%,10%,-24%,-2%
COc1cc(NC(=O)CSc2ccc(-c3ccco3)nn2)cc(OC)c1,-17%,?,1%,50µM*,-33%,12%
Oc1ccc(/C=N/N(c2ccccc2)c2ccccc2)c(O)c1O,.,5µM*,.,.,.,.
SMILES,Pol eta inh,Pol beta inh,TDP1 inh,POLI inh,POLK inh,FEN1 inhibitor
COc1ccc(OC)c(-c2nnc3n(CCc4ccccc4)c(=O)c4ccccc4n23)c1,-21%,-20%,9%,1%,-1%,-2%
CCCCN(Cc1ccccc1)C(=O)c1oc(=O)c2ccccc2c1-c1ccc(C)cc1,-20%,0%,0%,11%,-17%,-4%
Nn1c(SCC(=O)Nc2cccc(C(F)(F)F)c2)nncc1=O,-12%,-12%,0%,-22%,-8%,-16%
CC(=O)Nc1ccc(NC(=O)c2cc(S(=O)(=O)N3CCCCC3)ccc2C)cc1,-13%,.,2%,?,-6%,-11%
COc1ccccc1CNC(=O)c1cc2sccc2n1Cc1ccc(Cl)cc1,-2%,38%,6%,-3%,-7%,-10%
CCOC(=O)c1scc(-c2ccccc2)c1S(=O)(=O)Nc1cc(Cl)c(OC)cc1OC,-17%,8%,6%,10%,3%,-15%
CN1C(=O)CSc2ccc(C(=O)O)cc21,-10%,-10%,4%,-25%,-4%,-1%
Cc1ccc(-c2nc(-c3ccccc3)no2)c(Cl)c1,-14%,28%,56µM*,?,-20%,3%
CC(C)c1ccc(NS(=O)(=O)c2ccc3[nH]cc(C(=O)N4CCC(C(N)=O)CC4)c(=O)c3c2)cc1,18µM*,50µM*,.,?,-9%,-12%
C=C1[C@@H](O)[C@H](CC(C)C)N(Cc2ccccc2Br)S1(=O)=O,50µM*,.,.,2%,6%,-6%
C/C=C1\C(OC2OC(CO)C(O)C(O)C2O)OC=C(C(=O)OC)C1CC(=O)OCC1C(C)C(OC(=O)CC2C(C(=O)OC)=COC(OC3OC(CO)C(O)C(O)C3O)/C2=C\C)CC1C(CO)CO (stereo unspecified),?,25µM*,-6%,79µM*,79µM*,-12%
CC(C(=O)O)c1cccc(C(=O)c2ccccc2)c1 (stereo unspecified),0%[57.1 µM],4%,3%,6%[58.9 µM],-1%[60.1 µM],.
O=C(COc1cccc([N+](=O)[O-])c1)N/N=C/c1ccco1,?,-18%,-5%,28µM*,-31%,13%
O=C(c1ccccc1)c1cn(Cc2ccc(F)cc2)c2ccccc2c1=O,-10%,9%,7%,24%,-7%,-9%
CNC(=O)c1sc(-c2cccs2)nc1C,-10%,1%,5%,56%,5%,10%
CCOc1ccc2nc(SCC(=O)Nc3ccc(S(=O)(=O)N4CCCC4)cc3)c(C)cc2c1,-11%,-2%,.,?,-36%,40µM*
